Five compounds from PubChem BioAssay can be followed below.

The nature of assay [1]: compounds binding Alexa647 anti-His antibody – biochemical, small-molecule microarray, 635 nm fluorescence, artefact control for SMM control protein annotation, primary screen (AID 1128).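 Also: score merges feature fluorescence with signal-to-noise for each printed compound spot.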 To be noted: higher = more signal.
Assay [2] relates to Human papillomavirus type 1a E7 protein (residues 1-88). Kind of assay: HPV1a E7 small-molecule binders, primary screen, biochemical, small-molecule microarray, residues 1-88, 635 nm (AID 1129). Particulars: small-molecule microarray binding, fluorescence 635 nm; higher = more signal.
Assay [3] addresses Focal adhesion kinase 1 (Homo sapiens) (UniProt Q05397). Kind of assay: PTK2 protein binding on printed compound slides – biochemical, small-molecule microarray, 635/667 nm fluorescence, BSA, DTT, primary screen (AID 1130).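 Also: composite of spot emission at 667 nm and signal to noise over triplicate slides.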 To be noted: 635 nm fluorescence, higher = more signal.
Assay [4] deals with Fibrinogen (Alexa647-labelled). Nature of the assay: Alexa647-fibrinogen binding to printed small molecules – biochemical, small-molecule microarray, 635/667 nm fluorescence, artefact control for SMM control-protein annotation, profiling panel (AID 1131).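 Also: z-score merges 667 nm fluorescence with per-spot signal-to-noise over triplicate slides.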 To be noted: fibrinogen-A647 binding fluorescence, higher = more signal.
Assay [5] deals with Follistatin (Homo sapiens) (UniProt P19883). Nature of the assay: FST protein binding to printed compounds – biochemical, small-molecule microarray, 635/667 nm fluorescence, primary screen (AID 1132). Particulars: 635 nm fluorescence, higher = more signal.
The target in assay [6] is Fibroblast growth factor 2 (Homo sapiens) (UniProt P09038). Nature of the assay: basic fibroblast growth factor binding to printed compounds – biochemical, small-molecule microarray, 635/667 nm fluorescence, primary screen (AID 1133). Particulars: FGF2, fluorescence 635/667, higher = more signal.
The nature of assay [7]: JC-1 mitochondrial potential readout, lung cancer cells – cell-based, A549, JC-1 fluorescence, basal, 24 h, 100 nL, profiling panel (AID 1138).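 Also: A549 lung adenocarcinoma cells under basal conditions with no added stimulus; test concentration not given here.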 To be noted: higher = more signal.
Another assay relates to Lefty1. Nature of the assay: Lefty1 protein binding to printed compounds – biochemical, small-molecule microarray, 635/667 nm fluorescence, primary screen (AID 1139). To be noted: fluorescence 635/667, higher = more signal.
The subject of assay [8] is wheat germ agglutinin (Triticum aestivum), Alexa647-labelled. Nature of the assay: Alexa647-WGA lectin binding to printed small molecules – biochemical, small-molecule microarray, 635/667 nm fluorescence, artefact control for SMM control-protein annotation, profiling panel (AID 1140).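 Also: score merges 667 nm feature emission with signal to noise over triplicate slides.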 To be noted: WGA-A647 binding, 635 nm fluorescence, higher = more signal.
For assay [9], the target named is Luciferin 4-monooxygenase (Photinus pyralis) (UniProt P08659). Nature of the assay: inhibition of purified Photinus pyralis luciferase – biochemical, luminescence, purified enzyme, 2006 set, primary screen (AID 1141).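 Also: cell-free assay with purified firefly luciferase at 100 ng per well in PBS; test concentration not given here.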 Particulars: purified firefly luciferase, SteadyGlo luminescence, 30 min; higher = more signal, called active from +8 up or from −8 down.
Assay [10] has as its system Wnt5a (protein binding on small-molecule microarray). Nature of the assay: small molecules binding Wnt5a protein – biophysical, small-molecule microarray, 635/667 nm fluorescence, primary screen (AID 1142).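 Also: fluorescence read at 667 nm with signal to noise per printed feature.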 To be noted: 635 nm fluorescence, higher = more signal.
Assay [11] in a line: ATP-based viability of Huh7 replicon cells – cell-based, CellTiter-Glo luminescence, basal, 48 h, cytotoxicity control for HCV replication inhibitor project, primary screen (AID 1143).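 Also: Huh7 hepatoma cells carrying a hepatitis C replication reporter with no stimulus; test concentration not given here.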 To be noted: higher = more signal, called active from +8 up or from −8 down.
A short description of assay [12]: Pseudomonas biofilm growth suppression – PAO1 strain, BacTiter-Glo luminescence, LB-PBS, primary screen (AID 1144). To be noted: P. aeruginosa PAO1 biofilm, 12 h, higher = more signal.
Assay [13] is described as follows: basal CRE-LacZ reporter activity in PC12 – cell-based, unstimulated, primary screen (AID 1145). To be noted: no forskolin, luminescence, 4.5 h, higher = more signal, called active from +8 up or from −8 down.
Assay [14] can be described thus: forskolin-driven CRE-LacZ activity in PC12 – cell-based, CRE-LacZ reporter, forskolin-stimulated, primary screen (AID 1146).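 Also: PC12 cells with 6xCRE LacZ reporter stimulated by forskolin 10 µM; beta-galactosidase reporter signal reflecting CREB driven transcription.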 To be noted: luminescence, 4.5 h, higher = more signal, called active from +8 up or from −8 down.
Assay [15] addresses Streptavidin (Streptomyces avidinii) (UniProt P22629). Kind of assay: compounds binding control protein streptavidin – biophysical, small-molecule microarray, 635/667 nm fluorescence, artefact control for SMM compound annotation, primary screen (AID 1147).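 Also: signal reflects streptavidin binding to arrayed compounds as a control protein.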 Particulars: higher = more signal.
A short description of assay [16]: probe aInhba binding on compound microarray – biochemical, small-molecule microarray, 635/667 nm fluorescence, primary screen (AID 1148).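 Also: score merges 667nm spot fluorescence with signal-to-noise for antibody binding to printed compounds.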 Particulars: higher = more signal.
Assay [17] has as its target Torsin-1A (Homo sapiens) (UniProt O14656). Kind of assay: TOR1A wild-type binding on microarray – cell lysate, small-molecule microarray, lysate, 635/667 nm, primary screen (AID 1149). To be noted: COS7 hTOR1A-WT lysate, 635 nm fluorescence, higher = more signal.
The target is the same in assay [18]. Kind of assay: torsin A mutant lysate binding on microarrays – cell lysate, small-molecule microarray, COS7 lysate, 635/667 nm fluorescence, primary screen (AID 1150).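 Also: score pools 667 nm emission and signal to noise measuring lysate protein binding.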 To be noted: COS7 hTOR1A mutant lysate, 635 nm fluorescence, higher = more signal.
The test system of assay [19] is Sonic hedgehog protein (Shh). Nature of the assay: Sonic hedgehog microarray binding compounds – biochemical, small-molecule microarray, 635/667 nm fluorescence, primary screen (AID 1151).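 Also: Shh protein binding to compounds spotted on small-molecule microarray slides; score combines spot fluorescence intensity with signal-to-noise across triplicate slides.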 Particulars: 635 nm fluorescence, higher = more signal.

Active and inactive are the calls of the source. Unless noted, no rule for the calls is given here.

Chain of Focal adhesion kinase 1 (Homo sapiens) (Q05397 whole entry, looked up): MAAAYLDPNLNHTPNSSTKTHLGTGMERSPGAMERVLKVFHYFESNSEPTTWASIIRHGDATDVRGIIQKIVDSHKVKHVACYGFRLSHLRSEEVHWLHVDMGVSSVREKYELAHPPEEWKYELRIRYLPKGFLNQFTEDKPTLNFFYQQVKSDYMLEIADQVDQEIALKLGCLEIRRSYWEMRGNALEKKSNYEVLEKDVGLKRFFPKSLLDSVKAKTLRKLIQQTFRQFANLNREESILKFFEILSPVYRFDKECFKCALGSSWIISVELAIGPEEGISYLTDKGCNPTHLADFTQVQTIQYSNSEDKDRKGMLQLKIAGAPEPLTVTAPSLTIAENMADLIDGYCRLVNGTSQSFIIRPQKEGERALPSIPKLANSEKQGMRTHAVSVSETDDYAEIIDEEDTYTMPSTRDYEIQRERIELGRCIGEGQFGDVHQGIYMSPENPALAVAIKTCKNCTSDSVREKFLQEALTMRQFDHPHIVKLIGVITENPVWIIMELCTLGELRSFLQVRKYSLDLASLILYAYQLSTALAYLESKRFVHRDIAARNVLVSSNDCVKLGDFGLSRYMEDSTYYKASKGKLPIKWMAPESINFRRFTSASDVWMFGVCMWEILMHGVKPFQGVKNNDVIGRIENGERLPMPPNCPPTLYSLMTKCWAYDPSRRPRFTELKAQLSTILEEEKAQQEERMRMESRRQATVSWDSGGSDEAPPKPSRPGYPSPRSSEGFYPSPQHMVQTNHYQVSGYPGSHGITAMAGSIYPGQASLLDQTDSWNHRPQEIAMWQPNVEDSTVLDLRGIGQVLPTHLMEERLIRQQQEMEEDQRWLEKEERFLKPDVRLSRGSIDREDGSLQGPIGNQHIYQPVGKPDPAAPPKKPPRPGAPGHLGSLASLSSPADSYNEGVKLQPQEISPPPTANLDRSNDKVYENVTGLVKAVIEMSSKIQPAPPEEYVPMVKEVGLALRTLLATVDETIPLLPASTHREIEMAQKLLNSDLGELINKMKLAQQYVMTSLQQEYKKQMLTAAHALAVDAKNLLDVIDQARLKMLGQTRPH
Chain of Follistatin (Homo sapiens) (P19883 whole entry, looked up): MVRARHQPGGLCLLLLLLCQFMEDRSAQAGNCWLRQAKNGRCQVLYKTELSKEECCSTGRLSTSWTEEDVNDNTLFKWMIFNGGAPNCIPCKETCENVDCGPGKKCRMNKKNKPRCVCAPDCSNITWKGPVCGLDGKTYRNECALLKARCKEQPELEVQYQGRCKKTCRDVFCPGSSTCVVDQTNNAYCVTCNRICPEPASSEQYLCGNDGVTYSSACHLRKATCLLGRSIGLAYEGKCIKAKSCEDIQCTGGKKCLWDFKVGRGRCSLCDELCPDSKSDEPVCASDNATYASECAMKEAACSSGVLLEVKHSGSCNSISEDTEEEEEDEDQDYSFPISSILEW
Chain of Streptavidin (Streptomyces avidinii) (P22629 whole entry, looked up): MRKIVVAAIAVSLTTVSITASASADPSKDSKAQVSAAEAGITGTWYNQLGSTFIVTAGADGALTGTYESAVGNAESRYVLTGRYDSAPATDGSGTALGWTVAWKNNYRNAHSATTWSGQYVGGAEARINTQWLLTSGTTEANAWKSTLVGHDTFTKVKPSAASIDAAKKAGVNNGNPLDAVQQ
Chain of Torsin-1A (Homo sapiens) (O14656 whole entry, looked up): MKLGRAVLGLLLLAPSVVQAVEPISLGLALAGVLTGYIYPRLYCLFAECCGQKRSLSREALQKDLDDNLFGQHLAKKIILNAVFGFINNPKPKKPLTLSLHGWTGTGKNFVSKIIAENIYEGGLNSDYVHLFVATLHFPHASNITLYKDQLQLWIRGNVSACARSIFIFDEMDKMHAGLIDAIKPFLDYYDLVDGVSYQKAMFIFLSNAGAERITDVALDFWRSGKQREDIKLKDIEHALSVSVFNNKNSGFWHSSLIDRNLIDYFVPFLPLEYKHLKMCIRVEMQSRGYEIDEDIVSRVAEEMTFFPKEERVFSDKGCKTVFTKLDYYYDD
Chain of Fibroblast growth factor 2 (Homo sapiens) (P09038 whole entry, looked up): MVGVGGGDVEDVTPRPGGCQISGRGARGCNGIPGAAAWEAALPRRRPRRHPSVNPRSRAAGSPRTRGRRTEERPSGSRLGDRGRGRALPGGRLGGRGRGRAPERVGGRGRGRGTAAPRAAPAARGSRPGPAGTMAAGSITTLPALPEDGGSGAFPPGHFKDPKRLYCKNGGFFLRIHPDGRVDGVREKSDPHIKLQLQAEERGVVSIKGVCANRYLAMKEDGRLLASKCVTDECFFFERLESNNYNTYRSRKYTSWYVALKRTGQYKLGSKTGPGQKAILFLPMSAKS
Chain of Luciferin 4-monooxygenase (Photinus pyralis) (P08659 whole entry, looked up): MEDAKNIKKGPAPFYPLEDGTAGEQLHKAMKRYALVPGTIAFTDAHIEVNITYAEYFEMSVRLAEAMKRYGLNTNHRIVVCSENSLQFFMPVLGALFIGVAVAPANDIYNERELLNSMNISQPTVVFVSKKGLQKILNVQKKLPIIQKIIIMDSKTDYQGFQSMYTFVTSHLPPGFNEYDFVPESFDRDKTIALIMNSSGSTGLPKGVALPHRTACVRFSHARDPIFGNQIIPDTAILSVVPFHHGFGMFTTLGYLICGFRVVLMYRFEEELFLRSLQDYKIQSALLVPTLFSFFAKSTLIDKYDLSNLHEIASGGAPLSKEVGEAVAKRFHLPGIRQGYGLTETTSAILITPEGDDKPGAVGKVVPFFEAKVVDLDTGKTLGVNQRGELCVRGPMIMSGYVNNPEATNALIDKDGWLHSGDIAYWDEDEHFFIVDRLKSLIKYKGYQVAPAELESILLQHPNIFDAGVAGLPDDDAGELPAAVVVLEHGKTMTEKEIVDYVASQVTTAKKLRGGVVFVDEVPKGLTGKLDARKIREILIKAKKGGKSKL

`CCOC(=CC(=O)OC)CC(O)c1cccc(Cl)c1` (stereo not given): the composite z-score in [1] is 1.83; in assay [2], 1.15; in assay [3], 0.702; in assay [4], -0.76; in [5] it was -0.23; in assay [6] it was -0.745. The composite z-score in the assay with Lefty1 is -0.417; in [8] it was 1.22; in assay [10], -0.256; in [15], -0.668; in [16], -0.204; with Torsin-1A (Homo sapiens) [17] it was 1.31. Also, the composite z-score with Torsin-1A (Homo sapiens) [18] is 0.522; in [19], -0.41. Moreover, the z-score in assay [7] was 1.32; in assay [9], -0.135 (inactive); in assay [11] it was -3.84 (inactive); in assay [12], 0.114 (inactive); in [13], 0.584 (inactive); in assay [14], -0.216 (inactive).
With `CN1C(=O)C2C=CC(C(O)C3CCCCC3)N(N3CCCCC3)C2C1=O` (stereo not given), the composite z-score in assay [1] amounted to 1.18; in assay [2], 1.26; in assay [3], 0.542; in assay [4], 0.957; in assay [5], 1.31; in assay [6] it was 0.182. The composite z-score in the assay on Lefty1 was determined as 0.766; in assay [8], 0.774; in assay [10], 0.341; in [15], 0.842; in [16], 0.268; in the assay with Torsin-1A (Homo sapiens) [17], 0.221. In addition, the composite z-score in the assay with Torsin-1A (Homo sapiens) [18] worked out at 0.579; in assay [19] it was 0.875. For the same compound, the z-score in assay [7] is 1.25; in assay [9], 0.49 (inactive); in assay [11], 0.505 (inactive); in assay [12] it was -0.416 (inactive); in assay [13] it was -0.326 (inactive); in assay [14], 0.158 (inactive).
For `O=C1O[C@@H](c2ccccc2)[C@@H](c2ccccc2)N2[C@@H](c3ccc(O)cc3)[C@]3(C(=O)Nc4ccccc43)[C@@H](C(=O)Nc3nc4ccccc4s3)[C@H]12`, the composite z-score in assay [1] came out at 1.07; in assay [2], 1.18; in assay [3], 0.708; in assay [4], 0.975; in [5] it was 1.2; in [6], 0.398. In addition, the composite z-score is 0.745 in the assay with Lefty1; 0.634 in assay [8]; 1.09 in assay [10]; 0.243 in [15]; -0.128 in assay [16]; 0.0151 in the assay with Torsin-1A (Homo sapiens) [17]. The values for the composite z-score (in the assay with Torsin-1A (Homo sapiens) [18]; in assay [19]) were 0.325 and 0.183, respectively. The z-score was -2.38 in assay [7]; -1.1 (inactive) in assay [9]; -4.19 (inactive) in assay [11]; -1.87 (inactive) in assay [12]; 0.389 (inactive) in assay [13]; -0.0768 (inactive) in [14].
Regarding `C=C(COC)/C(=C/C[C@@H](OC(=O)c1ccncc1)c1cccc(OCCO)c1)c1cnc2ccccc2c1`, the composite z-score in assay [1] was 2.26; in assay [2], 1.17; in [3] it was 0.191; in [4] it was 0.922; in assay [5] it was 1.48; in assay [6] it was 1.68. Besides, the composite z-score came out at 1.64 in the assay with Lefty1; 1.55 in assay [8]; 0.381 in assay [10]; 2.64 in assay [15]; 0.248 in [16]; 1.16 with Torsin-1A (Homo sapiens) [17]. Also, the composite z-score was determined as 2.74 with Torsin-1A (Homo sapiens) [18] and 2.3 in [19]. Also, the z-score in [7] is 0.746; in assay [9], -1.68 (inactive); in assay [11] it was -8.02 (active); in assay [12], -0.639 (inactive); in assay [13], 12.6 (active); in [14] it was 0.818 (inactive).
For `Cc1ccc(F)cc1S(=O)(=O)N[C@@H]1CCN(Cc2ccc(Oc3ccccc3)cc2)C1`, the composite z-score in assay [1] is 0.258; in assay [2], -0.922; in assay [3] it was -0.271; in assay [4], 0.738; in assay [5], 1.03; in assay [6], 0.424. Besides, the composite z-score in the assay on Lefty1 is 1.09; in assay [8], 0.853; in assay [10], -0.123; in [15], -0.235; in assay [16] it was -0.0403; with Torsin-1A (Homo sapiens) [17] it was 0.575. Besides, the composite z-score came to 0.251 in the assay with Torsin-1A (Homo sapiens) [18] and 1.07 in assay [19]. In addition, the z-score was 0.663 in assay [7]; 0.453 (inactive) in [9]; -4.83 (inactive) in [11]; 0.913 (inactive) in [12]; 0.677 (inactive) in assay [13]; 0.865 (inactive) in assay [14].
